Data from paper PMC13541613, “GHT-SELEX demonstrates unexpectedly high intrinsic sequence specificity and complex DNA binding of many human transcription factors”.

target: ZNF721 DBD2 (Homo sapiens, UniProt Q8TF20-2 395-923); assay: HT-SELEX; 20 mM HEPES pH 7, 140 mM KCl, 5 mM NaCl, 1 mM K2HPO4, 2 mM MgSO4, 100 uM EGTA, ZnSO4, 0.1% Tween20; room temperature, 1 h; high values mean tight binding; settings: protein: ivt; tags: eGFP (N-terminal); dsDNA, one strand shown
Method in brief: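 A tagged transcription factor, either full-length or its DNA-binding-domain fragment, was made in HEK293 lysate or cell-free extract, immobilised on beads and incubated with a randomized 40-base DNA library for 1 h at room temperature in HEPES/KCl low-stringency buffer containing Tween20. Washed beads were heat-eluted, and the bound DNA was PCR-amplified over successive cycles and Illumina-sequenced at ~3 million 60 bp reads per sample. The binding signal is the relative k-mer count in selected reads, where a higher value means tighter binding.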

Chain of ZNF721 DBD2 (Q8TF20 383-911): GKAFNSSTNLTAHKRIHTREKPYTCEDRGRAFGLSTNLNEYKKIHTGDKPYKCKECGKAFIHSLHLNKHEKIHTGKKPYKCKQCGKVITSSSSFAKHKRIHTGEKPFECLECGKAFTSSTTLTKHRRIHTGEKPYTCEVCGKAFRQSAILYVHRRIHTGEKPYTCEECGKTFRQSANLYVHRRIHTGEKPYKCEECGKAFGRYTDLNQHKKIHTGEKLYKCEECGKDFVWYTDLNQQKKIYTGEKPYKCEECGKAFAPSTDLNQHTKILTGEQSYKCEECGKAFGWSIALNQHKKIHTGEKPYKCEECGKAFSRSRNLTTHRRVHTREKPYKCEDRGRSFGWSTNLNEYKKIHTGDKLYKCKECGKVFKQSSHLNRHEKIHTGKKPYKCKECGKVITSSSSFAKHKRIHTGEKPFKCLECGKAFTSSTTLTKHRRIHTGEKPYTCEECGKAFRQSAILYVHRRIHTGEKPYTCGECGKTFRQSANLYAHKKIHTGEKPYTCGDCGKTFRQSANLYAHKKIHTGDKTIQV

Row | Sequence | binding signal
1 | CCCCCACTCC | 0.00288 relative 10-mer count
2 | CCGCCCACCC | 0.0018 relative 10-mer count
3 | AAGTGTATCC | 0.00503 relative 10-mer count
4 | AGGGGTGGTG | 0.00407 relative 10-mer count
5 | CCACCCACCG | 0.00731 relative 10-mer count
6 | AAAAGCTGCC | 0.00108 relative 10-mer count
7 | CCACGCCCAC | 0.00431 relative 10-mer count
8 | AGGGAGGGGG | 0.00384 relative 10-mer count
9 | CGAAAAAAAA | 0.0695 relative 10-mer count
10 | CCCCACGCCC | 0.00395 relative 10-mer count
11 | GAAAAAAAAA | 0.0513 relative 10-mer count
12 | CCACCCTACC | 0.00839 relative 10-mer count
13 | CGCCCACCAC | 0.00384 relative 10-mer count
14 | CGCTTTTTTC | 0.0303 relative 10-mer count
15 | AAAGCAGCAC | 0.126 relative 10-mer count
16 | CCCCGCCCTC | 0.00216 relative 10-mer count
17 | CCCACCCGAC | 0.00479 relative 10-mer count
18 | GCCCCCACCC | 0.00407 relative 10-mer count
19 | CCCTCCCGCC | 0.00503 relative 10-mer count
20 | AGGGGGGTGG | 0.00407 relative 10-mer count

Row | Sequence | binding signal
21 | AGGGGTGGGG | 0.00372 relative 10-mer count
22 | ACAAAAAAAA | 0.0899 relative 10-mer count
23 | TCCCCCCCCA | 0.00264 relative 10-mer count
24 | CCACCTCCCC | 0.00336 relative 10-mer count
25 | CGCCCTCCCC | 0.00252 relative 10-mer count
26 | CCCAACCACC | 0.00539 relative 10-mer count
27 | GCCCGCCCCC | 0.00132 relative 10-mer count
28 | CTTTTTTTTA | 0.0588 relative 10-mer count
29 | AAAGCAGGGT | 0.337 relative 10-mer count
30 | CCCCTCCCAC | 0.00695 relative 10-mer count
31 | CCCCACCCAC | 0.00587 relative 10-mer count
32 | CCCCCGACCC | 0.0018 relative 10-mer count
33 | CCCGCCCCCG | 0.00144 relative 10-mer count
34 | ACCCCAACCC | 0.00348 relative 10-mer count
35 | CCACCACCCG | 0.00467 relative 10-mer count
36 | AAAGCATACC | 0.0344 relative 10-mer count
37 | GCACCCCACC | 0.00491 relative 10-mer count
38 | AGCATACCCT | 0.416 relative 10-mer count
39 | ACCCCCCACC | 0.00491 relative 10-mer count
40 | GCCACCCCCC | 0.00348 relative 10-mer count
